From PubChem BioAssay
Hits are enriched below; roughly 11% of the tested compounds scored in any of these assays.
HEK cytotox = kills HEK 293 cells | HEK 293 viability, ATP luminescence (CellTiter-Glo), 48-72 h | Potency, µM (series often up to 115 µM), without a hit: top-dose activity change, negative = cytotoxicity, actives largely listed as inhibitors | hit rate 6.6% among 94,000 | AID 1345083; also: nearly all actives have a fitted effect of over 60% in size
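qHTS cytotoxicity; HEK 293, 250 cells/well; compound pinned; 48 or 72 hr, 37 degree Celsius, 5% CO2, 95% humidity; CellTiter-Glo, 10 min RT; luminescence (ATP).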
hNpr1 antagonist = blocks ANP-stimulated signaling of human Npr1 receptor | HEK293 hNpr1 GloSensor cGMP, ANP-stimulated luminescence | Potency, µM (doses to about 46.3 µM), for the others: at the top dose activity change, negative = inhibition, hits mostly inhibitors | hit rate 1.6% among 76,000; calls by dose curve; also: nearly all actives have a fitted effect of over 60% in size
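HEK293 cells stably expressing human Npr1 and cGMP GloSensor pGS-40F, loaded 2 h with 2% GloSensor reagent, given compound 30 min at room temperature. Luminescence read before and 20 min after 0.1 nM hNppA.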
NIH3T3 tox = NIH 3T3 cell cytotoxicity. Potency, µM (titrated, usually from 96.7 µM), for the others: at the top dose activity change, negative = cytotoxicity, hits mostly inhibitors. NIH 3T3 viability, CellTiter-Glo ATP luminescence, 48-72 h. hit rate 4.3% among 94,000; also: nearly all actives have a fitted effect of over 55% in size
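First NIH 3T3 cells are plated at 400 cells/well; next compound is pinned in; then plates incubate 48 or 72 hr at 37 °C; finally CellTiter-Glo is added and luminescence read after 10 min.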
FLuc inh = blocks purified firefly luciferase enzyme activity; P08659; purified P. pyralis luciferase, luminescence, biochemical; Potency, µM (top dose mostly 115 µM), hits mostly inhibitors; hit rate 2.5% among 76,000; AID 1347043; also: nearly all actives have a fitted effect of over 65% in size
Target sequence (P08659 whole entry, looked up): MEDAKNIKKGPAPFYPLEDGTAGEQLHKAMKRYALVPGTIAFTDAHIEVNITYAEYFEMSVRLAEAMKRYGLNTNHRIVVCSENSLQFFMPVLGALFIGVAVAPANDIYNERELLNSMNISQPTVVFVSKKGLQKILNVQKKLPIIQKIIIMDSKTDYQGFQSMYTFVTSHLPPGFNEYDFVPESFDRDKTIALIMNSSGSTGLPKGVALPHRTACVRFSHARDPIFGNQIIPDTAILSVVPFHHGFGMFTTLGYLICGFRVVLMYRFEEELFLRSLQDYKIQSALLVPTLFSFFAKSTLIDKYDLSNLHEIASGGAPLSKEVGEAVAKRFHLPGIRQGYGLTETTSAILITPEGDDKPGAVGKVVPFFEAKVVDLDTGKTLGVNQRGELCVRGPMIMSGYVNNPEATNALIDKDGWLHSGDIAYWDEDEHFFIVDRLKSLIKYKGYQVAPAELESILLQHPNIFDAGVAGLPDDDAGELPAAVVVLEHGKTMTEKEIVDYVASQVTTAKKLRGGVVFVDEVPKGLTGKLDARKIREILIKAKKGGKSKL
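Purified P. pyralis luciferase (10nM final) in 50mM Tris acetate pH 7.5, 10mM Mg acetate, 0.01% Tween-20, 0.05% BSA with 10uM D-luciferin and 10uM ATP. Compounds titrated qHTS. Luminescence imaged on CCD.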
An asterisk follows results filed as active; [ ] = another dose, or the depositor's remark. Unless noted, calls follow the shape of the dose curve; as a rule, active = well fitted curve in the direction sought with a large enough effect; inconclusive = small, poorly fitted or top-dose-only effect, or another doubt; inactive = no such curve, though single readings can be large; an effect the other way counts as inactive or inconclusive. % is scaled to controls: 0 for no effect and ±100 for the full control effect; potency is read from the fitted curve at half-maximal effect.

Results for O=C1NC2(CCCN(Cc3ccccc3C(F)(F)F)C2)Oc2ccccc21 (stereo not given) ?
HEK cytotox: 45µM*; hNpr1 antagonist: -7%; NIH3T3 tox: inconclusive; FLuc inh: inactive

How did COc1ccc(NC(=O)N2Cc3[nH]cnc3C[C@H]2c2nc(-c3ccccc3)no2)cc1 do in these assays?
HEK cytotox: inconclusive; hNpr1 antagonist: -21%[70.6 µM]; NIH3T3 tox: 32µM*; FLuc inh: 40µM*

How did CCn1cc(S(=O)(=O)N2CCCCC2c2nc(CCOc3ccc(F)cc3)no2)cn1 (stereo not given) do in these assays?
HEK cytotox: 45µM*; hNpr1 antagonist: -19%; NIH3T3 tox: inconclusive; FLuc inh: inactive

Results for COc1ccccc1-c1cnc(Nc2cccnc2OC)c2c1CCO2 ?
HEK cytotox: 28µM*; hNpr1 antagonist: -23%[70.6 µM]; NIH3T3 tox: inconclusive; FLuc inh: inconclusive

How did CNC(=O)c1onc(-c2ccc(Cl)cc2)c1[C@H](C)O do in these assays?
HEK cytotox: -32%[230 µM]; hNpr1 antagonist: -9%[70.6 µM]; NIH3T3 tox: -36%[174 µM]; FLuc inh: inactive

How did Cc1ccc2nc(CO[C@H]3CN(Cc4ccc5c(c4)OCO5)C[C@H]3F)[nH]c2c1 do in these assays?
HEK cytotox: inconclusive; hNpr1 antagonist: inconclusive; NIH3T3 tox: -30%[138 µM]; FLuc inh: inactive

What do the screens show for `CCN1c2cc(C(=O)Nc3ccc(Cl)cc3)ccc2C(=O)N2CCCC21` (stereo not given)?
HEK cytotox: -27%; hNpr1 antagonist: 0%; NIH3T3 tox: -3%; FLuc inh: inactive

How did Cc1cccc(NC(=O)Nc2ccc(C)n(CC(=O)N(C)C)c2=O)c1 do in these assays?
HEK cytotox: 8%; hNpr1 antagonist: 3%; NIH3T3 tox: inactive; FLuc inh: inconclusive

How did COc1cc(-c2ccnc3nc(CCC4CCCC4)nn23)cc(OC)c1OC do in these assays?
HEK cytotox: -22%; hNpr1 antagonist: -7%; NIH3T3 tox: 5.6µM*; FLuc inh: inactive

What do the screens show for `COc1ccc(NC(=O)N2CCCC(CN3CCOCC3)CC2)cc1` (stereo not given)?
HEK cytotox: 3%; NIH3T3 tox: -10%

How did NCc1ccc(-c2cccc(Cl)c2)cc1 do in these assays?
HEK cytotox: 45µM*; NIH3T3 tox: 32µM*

What do the screens show for `Cc1onc(-c2cnn(C)c2NCc2ccc(C#N)cc2)c1C(=O)N(C)c1ccccc1`?
HEK cytotox: inconclusive; hNpr1 antagonist: -3%[70.6 µM]; NIH3T3 tox: 45µM*; FLuc inh: inactive

Results for Cc1ccccc1CCN1CCCC(CN(C)C(=O)Nc2ccccc2C)C1 (stereo not given) ?
HEK cytotox: -16%; hNpr1 antagonist: -2%; NIH3T3 tox: -3%; FLuc inh: inactive

Results for CCOc1ccc(-c2cc3c(=O)n(CCNC(=O)C4(c5ccccc5)CC4)ccn3n2)cc1 ?
HEK cytotox: inactive; hNpr1 antagonist: 0%; NIH3T3 tox: inactive; FLuc inh: 25µM*

What do the screens show for `COc1cc2c(cc1OC)C(CNC(=O)c1ccco1)N(C(=O)Nc1cccc(F)c1)CC2` (stereo not given)?
HEK cytotox: 45µM*; hNpr1 antagonist: 1%; NIH3T3 tox: -19%; FLuc inh: inactive

Results for COc1cncc(CN2CCC3(CC2)COCCN3C(=O)OCc2ccccc2)c1 ?
HEK cytotox: inconclusive; hNpr1 antagonist: 0%[70.6 µM]; NIH3T3 tox: -13%[138 µM]; FLuc inh: inactive

Results for Cc1cccc(NC(=O)N2CCc3c(C(=O)N(C)Cc4ccco4)cccc32)c1 ?
HEK cytotox: inconclusive; hNpr1 antagonist: -19%; NIH3T3 tox: inconclusive; FLuc inh: inconclusive

How did O=C(CCc1c[nH]c2ccccc12)NC1CCCc2c1[nH]c1ccc(F)cc21 (stereo not given) do in these assays?
HEK cytotox: inconclusive; hNpr1 antagonist: 3%; NIH3T3 tox: 40µM*; FLuc inh: inactive

Results for COc1cccc(NC(=O)c2ccc3c(c2)NC(C)(COCCN(C)C)CO3)c1 (stereo not given) ?
HEK cytotox: inconclusive; hNpr1 antagonist: -1%[70.6 µM]; NIH3T3 tox: inconclusive; FLuc inh: inconclusive

What do the screens show for `COc1cccc(C(=O)N2CCC(C(=O)N3CCC(c4nc5ccncc5[nH]4)C3)CC2)c1` (stereo not given)?
HEK cytotox: -16%; NIH3T3 tox: 2%

Results for O=C(O)CCn1ncc2cc(OCC3CCN(C(=O)C4CC4)CC3)ccc21 ?
HEK cytotox: inactive; hNpr1 antagonist: 8%[70.6 µM]; NIH3T3 tox: inconclusive; FLuc inh: inconclusive
